Measurements: ChEMBL document CHEMBL1201862, “PubChem BioAssay data set” (2004)
The campaign covered roughly 400,000 compounds. About 2,100 (0.53%) were called active. Not shown: some 14% with an inconclusive outcome. How the calls were made is not given here. This excerpt belongs to a sample that is enriched for actives.

What follows are compounds tested against Ataxin-2 (Homo sapiens) (UniProt Q99700) (assay: qHTS for Inhibitors of ATXN expression.).
Ataxin-2 (Homo sapiens), sequence (Q99700 whole entry): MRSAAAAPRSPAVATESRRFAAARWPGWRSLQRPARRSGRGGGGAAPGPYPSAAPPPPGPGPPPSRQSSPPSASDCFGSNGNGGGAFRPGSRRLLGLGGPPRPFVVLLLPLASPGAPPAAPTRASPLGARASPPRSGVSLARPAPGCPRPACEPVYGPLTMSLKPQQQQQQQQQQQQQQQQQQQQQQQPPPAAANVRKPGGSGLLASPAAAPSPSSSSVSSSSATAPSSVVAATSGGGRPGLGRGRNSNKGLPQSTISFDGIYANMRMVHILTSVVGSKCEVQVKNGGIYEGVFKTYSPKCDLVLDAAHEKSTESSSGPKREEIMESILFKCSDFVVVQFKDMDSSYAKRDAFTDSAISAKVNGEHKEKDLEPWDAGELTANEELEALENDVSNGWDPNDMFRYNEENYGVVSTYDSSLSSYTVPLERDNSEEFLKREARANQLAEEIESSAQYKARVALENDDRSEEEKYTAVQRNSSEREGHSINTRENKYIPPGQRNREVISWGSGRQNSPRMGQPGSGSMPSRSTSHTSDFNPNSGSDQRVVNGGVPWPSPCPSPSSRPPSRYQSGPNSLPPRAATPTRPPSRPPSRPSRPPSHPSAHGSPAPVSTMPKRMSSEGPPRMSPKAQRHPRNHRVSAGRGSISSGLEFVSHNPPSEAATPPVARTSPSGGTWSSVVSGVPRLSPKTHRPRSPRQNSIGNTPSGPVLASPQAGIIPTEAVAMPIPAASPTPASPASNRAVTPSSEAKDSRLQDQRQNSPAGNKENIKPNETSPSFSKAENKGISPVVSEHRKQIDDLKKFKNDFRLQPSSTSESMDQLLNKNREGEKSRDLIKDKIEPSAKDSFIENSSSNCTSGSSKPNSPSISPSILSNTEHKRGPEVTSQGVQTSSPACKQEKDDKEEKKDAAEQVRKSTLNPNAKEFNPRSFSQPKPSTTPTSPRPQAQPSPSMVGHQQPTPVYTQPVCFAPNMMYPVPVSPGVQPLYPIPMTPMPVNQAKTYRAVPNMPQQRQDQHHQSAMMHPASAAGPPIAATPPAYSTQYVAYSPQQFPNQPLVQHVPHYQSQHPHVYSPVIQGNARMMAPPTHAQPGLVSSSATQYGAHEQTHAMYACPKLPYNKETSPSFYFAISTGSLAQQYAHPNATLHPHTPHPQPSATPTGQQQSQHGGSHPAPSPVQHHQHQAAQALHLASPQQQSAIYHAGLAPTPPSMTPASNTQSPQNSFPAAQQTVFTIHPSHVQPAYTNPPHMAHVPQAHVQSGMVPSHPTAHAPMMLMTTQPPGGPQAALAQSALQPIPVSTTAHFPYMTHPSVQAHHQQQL
Type: functional
With CCCCCC(=O)NC(=S)Nc1ccc(Cl)cn1 the Potency was “inactive”.
COc1ccc(/C=c2\s/c(=C/C(=O)c3ccc(C)cc3)[nH]c2=O)cc1OC was tested, and the Potency was “inactive”.
With COc1cccc(CN(C)Cc2cc(=O)oc3cc(O)c(Cl)cc23)c1 the Potency was “inactive”.
In the case of Clc1ccc(/C=C\c2[nH]ccc3c4ccccc4nc2-3)cc1, the Potency is reported as “inactive”.
For c1ccc(COc2ncnc3c2ncn3CCCNCC(c2ccccc2)c2ccccc2)cc1, the Potency was 25.1 µM (active).
In the case of COc1ccccc1[C@H]1C(c2ccccc2)=NN(c2ccccc2)[C@@H]1CO, the Potency is reported as “inactive”.
CCOC(=O)CSC1=NC(=O)/C(=C\c2ccc(OC(C)=O)cc2)S1 was tested, and the Potency was 28.2 µM (active).
For C/C(=N\NC(=O)c1nc2ccccn2c1C)c1ccco1, the Potency was “inactive”.
O=C(CC1N=C2c3ccccc3N=C(SCC(=O)Nc3cccc(C(F)(F)F)c3)N2C1=O)NCc1cccs1 (configuration not stated) was tested, and the Potency was 39.8 µM (active).
In the case of CSc1ccc(/C=C/C(=O)OCC(=O)N2CCc3ccccc32)cc1, the Potency is reported as “inactive”.
Cc1cccc(CNC(=O)CCCn2nc(C)c3c(C)n(-c4ccccc4)nc3c2=O)c1 was tested, and the Potency was “inactive”.
For CC(NC(=O)OC(C)(C)C)C(=O)NC(CCC(=O)OCc1ccccc1)C(N)=O (configuration not stated), the Potency was “inactive”.
For CN(Cc1ccccc1F)Cc1cc(=O)oc2cc(O)c(Cl)cc12, the Potency was “inactive”.
In the case of CN(C)c1ccc(-c2[nH]nc(O)c2NC(=O)c2ccccn2)cc1, the Potency is reported as 25.1 µM (active).
In the case of O=C(NCc1ccccc1)c1c(Cl)nc(Cl)c(Cl)c1Cl, the Potency is reported as 39.8 µM (active).
O=C(Cc1ccc(Br)cc1)N(Cc1ccccc1)c1ccccn1 was tested, and the Potency was “inactive”.
In the case of COc1ccc(C2C=C(c3ccccc3)Nc3nc(NS(=O)(=O)c4ccccc4)nn32)cc1 (configuration not stated), the Potency is reported as “inactive”.
With O=C(NCC1CCCO1)c1nn2c(C(F)(F)F)cc(-c3cccs3)nc2c1Br (configuration not stated) the Potency was “inactive”.
CCCC(/C=C/c1ccc(OC(C)=O)cc1)=C1/c2ccccc2C(=O)N1c1ccccc1 was tested, and the Potency was “inactive”.
With O=C(Nc1cccc(Br)c1)C1CCCC1 the Potency was “inactive”.
For NC(Cc1ccc(C(F)(F)F)cc1)c1csc(NC(=O)Nc2ccccc2Cc2ccccc2)n1 (configuration not stated), the Potency was 35.5 µM (active).
In the case of O=C(Nc1ccc(N2CCN(C(=O)c3ccco3)CC2)c(Cl)c1)c1cc2ccccc2o1, the Potency is reported as 22.4 µM (active).
With Oc1ccccc1C1=NN(c2ccccc2)C(c2ccccc2)C1 (configuration not stated) the Potency was “inactive”.
In the case of C[C@H](NC(=O)c1ccc(Cl)cc1)C(=O)OCn1nnc2ccccc2c1=O, the Potency is reported as 8.91 µM (active).
CC(O)C(/N=C/C1=C(O)OC(C)(C)OC1=O)C(=O)O (configuration not stated) was tested, and the Potency was “inactive”.
With COc1ccc(OC)c(NC(=O)CSc2nc3nc(O)cc(O)c3s2)c1 the Potency was “inactive”.
In the case of O=C(N[C@@H](Cc1ccccc1)C(=O)OCc1ccccc1)c1ccco1, the Potency is reported as “inactive”.
With Cc1cc(NC(=O)C(C)SCC(=O)O)no1 (configuration not stated) the Potency was “inactive”.
For CCOC(=O)c1c(NC(=O)C(C)Sc2c[nH]c3ccccc23)sc2c1CCC2 (configuration not stated), the Potency was 3.16 µM (active).
For CC1CCN(Cc2cc(=O)oc3cc(O)c(Cl)cc23)CC1, the Potency was “inactive”.
O=S(=O)(Oc1ccc(Cl)cc1)c1cccc2cccnc12 was tested, and the Potency was “inactive”.
With COc1cc(C(=O)OCC(=O)Nc2ccc(S(=O)(=O)NC3=NCCCCC3)cc2)cc(OC)c1OC the Potency was “inactive”.
For O=C(NCc1ccncc1)c1ccc(NS(=O)(=O)c2ccc(F)cc2)cc1, the Potency was “inactive”.
In the case of CCn1c(=O)cc(OCC(=O)N2CCN(c3ccc(C)cc3)C(C)C2)c2ccccc21 (configuration not stated), the Potency is reported as 28.2 µM (active).
In the case of CCCCc1c(-c2ccc(F)cc2F)ncn1CCc1ccccc1OC, the Potency is reported as 35.5 µM (active).
CCc1ccc(-c2cn3nc(C)c(C)nc3n2)cc1 was tested, and the Potency was “inactive”.
In the case of COC(=O)c1cc(=O)n(CCc2ccccc2F)/c(=N/c2ccc(F)c(Cl)c2)s1, the Potency is reported as 33.6 µM (active).
For O=C1c2ccc([N+](=O)[O-])cc2C(=O)N1c1ccc(Cl)cn1, the Potency was “inactive”.
With CCOc1cc(C2NN=C(c3ccc(C)cc3)S2)ccc1O (configuration not stated) the Potency was “inactive”.
With CCCCC1CCC(C(=O)OC(C)C(=O)Nc2ccc(NC(C)=O)cc2)CC1 (configuration not stated) the Potency was “inactive”.
For Cc1ccc(NC(=O)Cc2ccc(Cl)cc2)nc1, the Potency was “inactive”.
In the case of Oc1ccc(NCc2ccc(OCc3ccccc3Cl)cc2)cc1, the Potency is reported as 22.4 µM (active).
COc1ccc(-n2sc3ccccc3c2=O)cc1 was tested, and the Potency was 22.4 µM (active).
In the case of CCN=C(S)NCc1ccc2[nH]c(C)cc2c1, the Potency is reported as “inactive”.
With O=C(O)c1ccc(NC2=C/C(=N/S(=O)(=O)c3ccccc3)c3ccccc3C2=O)cc1 the Potency was 39.8 µM (active).
For CCCCCCN1C[C@@H](n2cc(-c3ccc(F)cc3)nn2)[C@H](O)C[C@@H]1c1ccc(OC)cc1, the Potency was 35.5 µM (active).
With CC(=O)c1cccc(S(=O)(=O)N2CCC(C(=O)Nc3cccc(C(=O)NC4CC4)c3)CC2)c1 the Potency was “inactive”.
With Cc1oc2ccc(O)c(CN3CCCC3)c2c1C(=O)Nc1ccc(C(C)C)cc1 the Potency was 15.8 µM (active).
With N#C/C(=C(/O)C(Cl)(Cl)Cl)c1nc2ccccc2[nH]1 the Potency was “inactive”.
For COc1ccc(C)cc1NC(=O)c1cc2c(=O)n3ccccc3nc2n1C, the Potency was “inactive”.
In the case of Cc1ccc(S(=O)(=O)/N=C2\C=C(Nc3cccc(C(=O)O)c3)C(=O)c3ccccc32)c(C)c1, the Potency is reported as 28.2 µM (active).
For CC(Sc1nc2ccccc2s1)C(=O)N(C)Cc1ccccc1 (configuration not stated), the Potency was “inactive”.
CC1(C)C(=O)C=CC(=O)C(C)(C)C(=O)C=CC(=O)C(C)(C)C2=CC=C(O2)C(C)(C)C(=O)C=CC1=O was tested, and the Potency was 39.8 µM (active).
In the case of O=C1N/C(=C/c2cccn2-c2ccc(F)cc2)C(=O)N1Cc1ccccc1F, the Potency is reported as “inactive”.
With CCC(C)N1C(=O)S/C(=C/c2ccc(N3CCOCC3)cc2C)C1=O (configuration not stated) the Potency was “inactive”.
In the case of C#CCOCCOCCOCCNc1nc(N2CCN(C(=O)CCCCCCCCCCNC(=O)[C@H](CCCCN)n3cc(C)nn3)CC2)nc(N2CCN(C(=O)CCCCCCCCCCNC(=O)[C@@H]([C@H](C)O)n3cc(C)nn3)CC2)n1, the Potency is reported as 22.4 µM (active).
In the case of COC(=O)C1=C(C)N(Cc2ccccc2)C(NCC(C)C)=N[C@H]1c1cccc(F)c1, the Potency is reported as 31.6 µM (active).
With CCOC(=O)Cc1csc(N/C=C2/C(=O)N(c3ccccc3C(F)(F)F)C(=O)c3ccccc32)n1 the Potency was “inactive”.
For CCOC(=O)c1cc2c(=O)n3ccccc3nc2n(CCCOC)/c1=N\C(C)=O, the Potency was “inactive”.
COc1cc(/C=C2\C=CC(=O)O2)cc(OC)c1 was tested, and the Potency was “inactive”.
For CCOC(=O)c1ccc(NC(=O)CC2C(=O)N(c3ccccc3)C(=O)N2Cc2ccc(C)cc2)cc1 (configuration not stated), the Potency was 22.4 µM (active).
CCOC(=O)c1cc2c(=O)n3ccccc3nc2n(Cc2ccco2)/c1=N\C(=O)c1cccc(C)c1 was tested, and the Potency was “inactive”.
For O=c1ccc2cc3c4c(c2o1)CCCN4CCC3, the Potency was “inactive”.
C=CCNC(=O)/C(C#N)=C/c1c(N2CC(C)OC(C)C2)nc2ccccn2c1=O (configuration not stated) was tested, and the Potency was “inactive”.
For COCCNC(=O)c1cc2c(=O)n3cccc(C)c3nc2n(Cc2ccncc2)c1=N, the Potency was “inactive”.
With COc1ccc2cc(CNCCOCCOCCNCc3ccc4cc(OC)ccc4c3)ccc2c1 the Potency was 29.9 µM (active).
In the case of CC(C)(C)c1cc(C(=O)NNc2cccc(Cl)c2)n(Cc2ccccc2)n1, the Potency is reported as “inactive”.
With CC(C)OC(=O)c1sc2nc(-c3ccccc3)ccc2c1N the Potency was “inactive”.
For C=C1C(=O)c2sccc2C(c2ccc(OC)c(OC)c2)C1COC(C)=O (configuration not stated), the Potency was 5.97 µM (active).
For CC(=O)NC(=Nc1ccc(C)cc1Cl)Nc1nc(C)cc(C)n1, the Potency was “inactive”.
In the case of O=C(COC(=O)c1cccc([N+](=O)[O-])c1)NNC(=O)c1cccs1, the Potency is reported as “inactive”.
CCOC(=O)c1cnc2ccc3ccccc3c2c1O was tested, and the Potency was “inactive”.
In the case of COc1ccc2c(CNCCc3cccs3)c(C(=O)O)n(Cc3cccc(F)c3)c2c1, the Potency is reported as 35.5 µM (active).
For O=c1c(Cl)c(Cl)cnn1Cc1ccc(F)cc1, the Potency was 39.8 µM (active).
For COC(=O)c1ccc(N/C=C\C(=O)c2ccc3c(c2)OCO3)cc1, the Potency was “inactive”.
With C[C@H](CO)N1C[C@H](C)[C@H](CN(C)C(=O)c2ccccc2)OCc2ccccc2-c2c(n(C)c3ccccc23)C1=O the Potency was 22.4 µM (active).
In the case of C(=NOCc1ccccc1)c1ccccn1, the Potency is reported as “inactive”.
For O=C(NNc1ccccc1)/C(=C\c1cccnc1)NC(=O)c1ccccc1, the Potency was “inactive”.
With O=C(Nc1ccccc1Cl)C1C(c2ccccc2)C1(Cl)Cl (configuration not stated) the Potency was “inactive”.
In the case of CC(C)c1ccc(Nc2c(-c3ccccc3O)nc3cnccn23)cc1, the Potency is reported as 39.8 µM (active).
With Nc1ccc2c(c1)C/C(=C/c1ccco1)C2=O the Potency was “inactive”.
For Cc1cccc(OCc2nnc(SCC(=O)O)n2-c2ccccc2)c1, the Potency was 39.8 µM (active).
For COc1ccccc1Sc1ccccc1/C=N/NC(N)=O, the Potency was 39.8 µM (active).
COc1cccc2oc3cc(C#CC4(O)CCCCC4)ccc3c(=O)c12 was tested, and the Potency was 22.4 µM (active).
O=C(OCC(=O)N(c1ccccc1)C1CCCCC1)c1ccc(CO)cc1 was tested, and the Potency was “inactive”.
With CN(C)CCNc1ncnc2c1sc1nc(-c3ccccc3)c3c(c12)CCCC3 the Potency was 25.1 µM (active).
For CCN(CC)C(=O)C1=C(C)N(Cc2ccc(C(C)(C)C)cc2)C(=O)C(CC(=O)NCc2cccc3ccccc23)C1 (configuration not stated), the Potency was 25.1 µM (active).
COc1cccc(NC(=O)C(=O)NCC2CCCN2S(=O)(=O)c2cccs2)c1 (configuration not stated) was tested, and the Potency was “inactive”.
In the case of Cc1ccc(S(=O)(=O)NC(C(=O)Oc2ccc3c(C)c(Cl)c(=O)oc3c2)c2ccccc2)cc1 (configuration not stated), the Potency is reported as “inactive”.
In the case of O=C(c1nnsc1S(=O)(=O)c1ccc(Cl)cc1)N1CCOCC1, the Potency is reported as 26.7 µM (active).
COc1ccc(C(=O)Nc2ccc(S(=O)(=O)Nc3nccc(C)n3)cc2)cc1[N+](=O)[O-] was tested, and the Potency was “inactive”.
With O=C(Nc1ccc(NC(=O)C2CC2)nc1)c1cnccn1 the Potency was “inactive”.
With NC[C@@H]1O[C@H](C23CC4CC(CC(C4)C2)C3)Cc2c1ccc(O)c2O the Potency was 31.6 µM (active).
In the case of CC(Oc1ccccc1F)c1nnc(SCC(=O)N(c2ccccc2)C2CCS(=O)(=O)C2)o1 (configuration not stated), the Potency is reported as “inactive”.
For COc1ccc(-c2nc(CSCC(=O)N3CCN(c4ccccc4F)CC3)c(C)o2)cc1, the Potency was 31.6 µM (active).
CCCCC(=O)N/N=C/c1ccc(-c2ccc([N+](=O)[O-])cc2)o1 was tested, and the Potency was “inactive”.
CCOC(=O)c1c(NC(=O)c2ccno2)c2cc([N+](=O)[O-])ccc2n1C was tested, and the Potency was “inactive”.
